Assay results reported in PubChem BioAssay (NCI).
This is part of a sample that, as a whole, favours compounds with a hit. Of some 79,000 tested, about 15% had one in any assay. Cut-off read from the data, not from the text of the source: active = growth inhibition above about 70%; inactive = the rest.

Columns and labels:
[1] = NCI Yeast Anticancer Drug Screen. Data for the rad50 strain (AID 155);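 note: 0% = growth of vehicle-only cultures of the same strain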; conditions: S. cerevisiae rad50 strain growth inhibition; at 50.0 µM; stronger effect = higher value
Summary of the method: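 Relative growth inhibition (compound vs vehicle) was measured in yeast with a defined repair-gene alteration.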

[2] = NCI Yeast Anticancer Drug Screen. Data for the mec2-1 strain (AID 157); conditions: S. cerevisiae mec2-1 strain, at 50.0 µM, stronger effect = higher value
Summary of the method: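 Mutant yeast (mec2-1) grown with compound; growth inhibition relative to vehicle control reported.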

[3] = NCI Yeast Anticancer Drug Screen. Data for the sgs1 mgt1 strain (AID 161);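 note: 0% = growth of cultures given vehicle only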; conditions: S. cerevisiae sgs1 mgt1 strain, at 50.0 µM, stronger effect = higher value
Summary of the method: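 This yeast growth screen uses a strain with defined DNA-repair lesions; compound-treated growth is compared with vehicle-treated growth.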

[4] = NCI Yeast Anticancer Drug Screen. Data for the cln2 rad14 strain (AID 165);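 note: 0% = growth equal to vehicle treated cultures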; conditions: S. cerevisiae cln2 rad14 strain, at 50.0 µM, stronger effect = higher value
Summary of the method: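 Readout is yeast growth inhibition versus vehicle-treated controls, using a strain with cln2 and rad14 alterations exposed to compound.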

[5] = NCI Yeast Anticancer Drug Screen. Data for the bub3 strain (AID 167); conditions: S. cerevisiae bub3 mutant strain, at 50.0 µM, stronger effect = higher value
Summary of the method: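 Screening used yeast with an engineered genetic alteration affecting cell cycle control. Compound-exposed cultures were compared with vehicle cultures, and reduced growth was taken as inhibition.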

[6] = NCI Yeast Anticancer Drug Screen. Data for the mlh1 rad18 strain (AID 175); conditions: S. cerevisiae mlh1 rad18 strain growth inhibition; at 50.0 µM; stronger effect = higher value
Summary of the method: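 Genetically defined yeast (DNA repair-deficient) exposed to compounds; growth inhibition determined relative to vehicle.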

Measured: growth inhibition

C[N+](C)(C)CC(CC(=O)[O-])C1CC1 (stereo not given)
inactive: [1] 3.7% | [2] -7.8% | [3] -18.6% | [4] 2.1% | [5] -19.1% | [6] -19.1%

NCC1OC(OC2C(CO)OC(OC3C(O)C(N)CC(N)C3OC3OC(CN)C(O)C(O)C3N)C2O)C(N)C(O)C1O (stereo not given)
inactive: [1] 6.1% | [2] 2.3% | [3] 10.3% | [4] 3% | [5] 15.4% | [6] 6.8%

COc1ccc2n[se]nc2c1
inactive: [1] 46.4% | [2] 28.1% | [3] 26.9% | [4] 11.6% | [5] 51.6% | [6] 21%

CS[P+]1(C)C=C(N2CCOCC2)CC1 (stereo not given)
inactive: [1] 37.4% | [2] 15.2% | [3] 0.6% | [4] -8% | [5] 8.8% | [6] 10.3%

COC(=O)C1C2CCCN2OC1(C)CO (stereo not given)
inactive: [1] -2.6% | [2] 12.5% | [3] 12.4% | [4] 2.45% | [5] 12.9% | [6] 2.1%

CCOC(=O)NP(=O)(Nc1ccccc1)Nc1ccccc1
inactive: [1] 21.2% | [2] -8.05% | [3] -3.5% | [4] 5.7% | [5] -5.1% | [6] -5%

c1ccc(N2CCN(Cc3c[nH]c4ccccc34)CC2)cc1
inactive: [1] 7.9% | [2] 1.9% | [3] 7.55% | [4] -26.6% | [5] 0.85% | [6] -9.6%

Nc1ncnc2c1c(Cl)cn2C1OC(CO)C(O)C1O (stereo not given)
inactive: [1] 10.1% | [2] 15.2% | [3] 12% | [4] 32.4% | [5] 19.2% | [6] 26.4%

CCCCC(CC)COP(OCC(CC)CCCC)OCC(CC)CCCC.[Br][Hg][Br] (stereo not given)
inactive: [1] 4.55% | [2] -3.1% | [3] -10.8% | [4] -8.25% | [5] -8.95% | [6] -6.4%

COc1cccc(C=C(C#N)C#N)c1
inactive: [1] 46.8% | [2] 23.8% | [3] 31.7% | [4] 26.4% | [5] 14.6% | [6] 33.4%

CCCCOP(=O)(OCCCC)OC(C)C(C)=O (stereo not given)
inactive: [1] -0.15% | [2] 2.75% | [3] 5.6% | [4] 0.45% | [5] 5.15% | [6] -2.05%

CN(C)P1(=S)NCC(C(C)(C)C)CO1 (stereo not given)
inactive: [1] 10.2% | [2] -40.1% | [3] -10.9% | [4] 11.2% | [5] 18.5% | [6] -43.4%

CC1=NCCN=C(C)C1[N+](=O)[O-]
inactive: [1] 6.7% | [2] 10.9% | [3] 39.2% | [4] 0.55% | [5] 2.65% | [6] 24.3%

CN1CCN(C)C(N2CCOCC2)C(C)(C)C1 (stereo not given)
inactive: [1] 15.4% | [2] -4.2% | [3] -8.15% | [4] -9.45% | [5] 0.85% | [6] 2.85%

c1ccc2c(c1)CC1OCN3CN(COC4Cc5ccccc5CC43)C1C2 (stereo not given)
inactive: [1] 0.75% | [2] -4.7% | [3] 1.2% | [4] -5.9% | [5] -1.45% | [6] -7.15%

c1ccc2c(c1)CN1Cc3ccccc3C2C1
inactive: [1] 6.6% | [2] -12.3% | [3] -13.5% | [4] -13.7% | [5] 2.65% | [6] -6.35%

O=[N+]([O-])c1ccc(/C=N\NP(Br)(c2ccccc2)(c2ccccc2)c2ccccc2)cc1
inactive: [1] 15.4% | [2] 0.3% | [3] 26.9% | [4] 3.95% | [5] -2.5% | [6] 4.75%

CC(C)N(C(=O)SCC(Cl)=C(Cl)Cl)C(C)C
inactive: [1] -2.95% | [2] -15.8% | [3] -0.35% | [4] -3.05% | [5] -12.3% | [6] 30%

COC(=O)c1cccc2cc3cccc[n+]3cc12
inactive: [1] 3.7% | [2] -5.5% | [3] -9.3% | [4] -35.3% | [5] -1.05% | [6] 0.75%

CN1CCc2ccc(O)cc2C1
inactive: [1] 16.3% | [2] 5.6% | [3] 3.95% | [4] -7.5% | [5] 15.7% | [6] 10.6%
